# Potency and affinity values are given separately. Activity calls are given as the source filed them. The rule behind the calls is not given here.
# Conditions: HEK293 cytotoxicity, plate reader; series mostly up to 26 µM; activity change, negative = cytotoxicity: at the top concentration
Structure (SMILES),"activity change, negative = cytotoxicity",outcome
FC(F)(F)c1cccc(OCCn2cnc3ccccc32)c1,-20.5% (inactive),
CSc1nc2ccccc2n1CCOc1cc(C)ccc1C(C)C,-2.02% (inactive),
OCc1nc2ccccc2n1CCOc1ccccc1,4.92% (inactive),
CCCc1nc2ccccc2n1CCOc1ccccc1,-1.9% (inactive),
Fc1cccc2c1[nH]c(=S)n2CCOc1ccccc1,-1.06% (inactive),
COc1ccccc1OCCn1c(=S)[nH]c2ccccc21,6.22% (inactive),
Cc1ccc(C(C)C)c(OCCn2c(=S)[nH]c3ccccc32)c1,-6.34% (inactive),
Clc1ccccc1OCCn1cnc2ccccc21,1.94% (inactive),
Cc1ccccc1OCCn1cnc2ccccc21,0.81% (inactive),
Clc1ccc(OCCn2cnc3ccccc32)cc1,-3.98% (inactive),
Cc1ccc2c(c1)[nH]c(=S)n2CCOc1ccccc1,-7.88% (inactive),
Fc1ccc(OCCn2c(=S)[nH]c3ccccc32)cc1,3.96% (inactive),
Cc1ccc(OCCn2cnc3ccccc32)c(C)c1,-3.05% (inactive),
CCCCc1nc2ccccc2n1CCOc1ccccc1,2.48% (inactive),
Cc1cccc(OCCn2c(=S)[nH]c3ccccc32)c1,-9.77% (inactive),
Cc1cc2ncn(CCOc3ccccc3)c2cc1C,-13.7% (inactive),

Structure (SMILES),"activity change, negative = cytotoxicity",outcome
CCSc1nc2ccccc2n1CCOc1ccccc1,-3.94% (inactive),
CCc1nc2ccccc2n1CCOc1ccccc1,0.75% (inactive),
Fc1ccc2c(c1)[nH]c(=S)n2CCOc1ccccc1,-9.9% (inactive),
CS(=O)(=O)c1ccc(OCCn2cnc3ccccc32)cc1,-4.02% (inactive),
Clc1ccc(OCCn2cnc3ccccc32)c(Cl)c1,-8.49% (inactive),
S=c1[nH]c2cccc(Cl)c2n1CCOc1ccccc1,-3.5% (inactive),
O=S(=O)(c1ccc(OCCn2cnc3ccccc32)cc1)N1CCOCC1,-5.74% (inactive),
COc1ccc(OCCn2cnc3ccccc32)cc1,1.18% (inactive),
CC(C)Oc1ccc(OCCn2c(=S)[nH]c3ccccc32)cc1,-4.94% (inactive),
Cc1ccc(OCCn2cnc3cc(C)c(C)cc32)cc1,4.94% (inactive),
COc1cccc(OCCn2cnc3ccccc32)c1,-6.92% (inactive),
CSc1nc2ccccc2n1CCOc1ccc(C)cc1,3.08% (inactive),
Cc1cccc(OCCn2cnc3ccccc32)c1,0.448% (inactive),
Cc1cccc(OCCn2c(=S)[nH]c3c(F)cccc32)c1,,inactive
CC(C)Oc1ccc(OCCn2cnc3ccccc32)cc1,-11.5% (inactive),

# Source: PubChem BioAssay AID743316 (Broad Institute, 2014)
